Experimental data as given in PubChem BioAssay (Tox21).
Inconclusive results are not listed. A number with no mark means an inactive call. Active and inactive are the calls of the source. The call rests on the fitted dose curve; in most records, active means well fitted activation curve with a large enough effect in the signal ratio in the repeat runs (not every such curve was filed as active); inconclusive means weak or mixed curves; inactive means flat fitted curve, though single readings scatter; the % refers to the signal ratio. Non-standard residues stand in square brackets, D forms with d. Residues, ends and D or L forms follow the SMILES beside them. *: point of attachment. Sta = CC(C)C[C@H](N)[C@@H](O)CC(=O)O; Isovaleryl = CC(C)CC(=O)*

test: qHTS assay to identify small molecule agonists of the TGF-beta/Smad signaling pathway (AID 1346859); details: SBE-bla HEK293T, TGF-beta/Smad beta-lactamase reporter, 5 h; series mostly up to 76.8 µM
From the text: U.S. Tox21 Program National Center for Advancing Translational Sciences [NCATS] NIH Chemical Genomics Center [NCGC] U.S. Environmental Protection Agency [EPA] National Institutes of Environmental Health Sciences [NIEHS] National Toxicology Program [NTP] U.S. Food and Drug Administration [FDA] Tox21 Assay Overview: Transforming growth factor beta (TGF-beta) superfamily consists of a large number of structurally related dimeric proteins that act as hormones or local mediators in regulating a wide range of biological functions. This superfamily includes TGF-betas themselves, the bone morphogenetic proteins (BMPs) and the activins. These ligands induce oligomerization of serine/threonine receptor kinases and phosphorylate the cytoplasmic signaling molecules of Smad protein family. CellSensor SBE-bla HEK 293T cell line (Life Technologies, Carlsbad, CA), responsive to TGF-beta was used to screen Tox21 10K compound library for identification of agonists/antagonists of the Smad signaling pathway. This cell line contains a beta-lactamase reporter gene under control of the Smad binding element (SBE) stably integrated into HEK 293T cells.
Tox21 Assay Protocol Summary: SBE-bla HEK 293T cells were dispensed at 4,000/well in 6 uL of assay medium into black wall/clear-bottom 1536-well plates using a Multidrop Combi (ThermoFisher Scientific, Waltham, MA) dispenser. After the assay plates were incubated at 37 C and 5% CO2 for an overnight, 23 nL of compounds dissolved in DMSO, positive controls or DMSO only was transferred to the assay plate by a Pintool station (Kalypsys, San Diego, CA). The assay plates were incubated at 37 C and 5% CO2 for 5 hr. One uL of LiveBLAzer B/G FRET substrate (Life Technologies) was added using a Flying Reagent Dispenser (Aurora Discovery, San Diego, CA) and the plates were incubated at room temperature for 2 hr. Fluorescence intensity (405 nm excitation, 460 nm and 530 nm emissions) was measured using an Envision plate reader (PerkinElmer, Shelton, CT).
On the % scale 0 is the no-effect control and ±100 the full control effect.

Compound	outcome	activation
C/C=C(\C)C(=O)OC/C=C(\C)CCC=C(C)C	inactive	
CSC(=O)c1cccc2nnsc12	inactive	
Cc1ccc(O)c([N+](=O)[O-])c1	inactive	
CCCCCCCCCCCCCC(=O)OCC	inactive	
C=CC(C)(CCC=C(C)C)OC(=O)C(C)C (stereo not given)	inactive	
CCCCCCCCC1CO1 (stereo not given)	inactive	
CN(C)CCc1c[nH]c2ccc(CS(=O)(=O)N3CCCC3)cc12	inactive	
CC(=O)OC1CCC(C(C)(C)C)CC1 (stereo not given)	inactive	
C[Si](C)(C)O[Si](O)(O)O	inactive	
CN(C)CCC[C@@]1(c2ccc(F)cc2)OCc2cc(C#N)ccc21	inactive	
COCCCOc1cc(C[C@@H](C[C@H](N)[C@@H](O)C[C@H](C(=O)NCC(C)(C)C(N)=O)C(C)C)C(C)C)ccc1OC	inactive	
Cc1cc(=O)oc2cc(O[C@@H]3SC[C@@H](O)[C@H](O)[C@H]3O)ccc12	inactive	
CCc1ncc(C)[nH]1	inactive	
O=C1c2ccccc2C(=O)N1CO	inactive	
CCC(=O)OCCOc1ccccc1	inactive	
Cc1cc2c(cc1CC(=O)c1sccc1S(=O)(=O)Nc1onc(C)c1Cl)OCO2	inactive	
CCCCC(O)/C=C(C)/C=C/C=C/C(=O)N1CCCC1=O (stereo not given)	inactive	
CCC(C)SSC(C)CC (stereo not given)	inactive	
COC(=O)/C=C(\C)CCC=C(C)C	inactive	
CCCCCCCCCCCBr	inactive	

Compound	outcome	activation
CCCC(=O)CC	inactive	
CC(O)CCCCn1c(=O)c2c(ncn2C)n(C)c1=O (stereo not given)	inactive	
CCN1CCN(C(=O)N[C@@H](C(=O)N[C@@H]2C(=O)N3C(C(=O)O)=C(CSc4nnnn4C)CS[C@H]23)c2ccc(O)cc2)C(=O)C1=O	inactive	
CC(C)CC(=O)N[C@H](C(=O)N[C@H](C(=O)N[C@@H](CC(C)C)[C@@H](O)CC(=O)N[C@@H](C)C(=O)N[C@@H](CC(C)C)[C@@H](O)CC(=O)O)C(C)C)C(C)C (Isovaleryl-VV[Sta]A[Sta]-OH)	inactive	
c1cc2ccc3ccc4ccc5cccc6c(c1)c2c3c4c56		25.1% [at 2.72 µM]
CCCCCCC(O)CO (stereo not given)	inactive	
COC(=O)c1c(C)cc(O)c(C)c1O	inactive	
Cc1cc(C)c(C)c(C)c1	inactive	
O=C1CC2(CCCC2)CC(=O)N1CCNCC1COc2ccccc2O1 (stereo not given)	inactive	
C/C=C/C(=O)CCCC	inactive	
CCCCCCCCCCCCCCBr	inactive	
CCCC(=O)OC	inactive	
Nc1ccc(C(=O)NCC(=O)O)cc1	inactive	
C=CCCCCCCCCCCCCCC		0.917% [at 15.8 µM]
CC(C)(C)c1ccc(N)cc1	inactive	
N=C(N)N	inactive	
Cc1nc2ccc(Cl)cc2[nH]1	inactive	
CC(=O)Nc1ccc(S(=O)(=O)Nc2cc(C)on2)cc1	inactive	
CCCCN=C(N)N=C(N)N	inactive	
Cc1ccc2cccnc2c1	inactive	
